PubChem BioAssay AID720517 (National Center for Advancing Translational Sciences (NCATS), 2013)
Records with an inconclusive call do not appear. A call without a number means that no potency is given here. Active and inactive are the calls of the source. Calls come from the whole dose curve; as a rule, active = well fitted activation curve with a large enough effect; inconclusive = small, poorly fitted or top-dose-only effect; inactive = flat fitted curve, though single readings scatter.

Test: qHTS for Inhibitors of Cell Surface uPA Generation: FP59 Counterscreen for Cherry-picked Compounds
Settings: FP59 anthrax toxin cytotoxicity counterscreen, cells; series mostly up to 115 µM

SMILES	Potency
CCCCn1c(C2CCCCC2)nc2cc3[nH]c(=O)c(C(C)C)nc3cc21	inactive
COc1ccc(C(=O)CC2(C(=O)O)CCCCC2)cc1	inactive
COc1ccccc1N1CCN(C2CC(=O)N(c3ccccc3)C2=O)CC1 (configuration not stated)	inactive
NC(=O)CC[C@H](NC(=O)c1ccc(F)cc1)C(=O)OCC(=O)Nc1c(F)c(F)c(F)c(F)c1F	inactive
Cc1ccc(S(=O)(=O)NNC(=O)c2ccc(F)cc2)cc1	inactive
COc1ccc(/C=N/NC(=O)COc2ccc3ccccc3c2)c(C(=O)O)c1OC	inactive
O=C(NNC(=O)c1ccc2ccccc2c1)Nc1ccc(F)cc1	inactive
Cc1cc(C)n2c(SCC#N)nnc2n1	inactive
Cc1cc(C)n(CCCNC(=O)c2ccc(C)o2)n1	inactive
O=C(C1CCCCN1S(=O)(=O)c1ccc(F)cc1)N1CCN(c2ccccc2F)CC1 (configuration not stated)	inactive
Cc1ccccc1-c1nnc(SCC(=O)NCC2CCCO2)o1 (configuration not stated)	inactive
C/C=C(/C(=C/C)c1ccc(O)cc1)c1ccc(O)cc1	inactive
C=CCOC(=O)C1=C(C)NC(C)=C(C(=O)OCC=C)C1c1cn(-c2ccccc2)nc1-c1ccco1	inactive
COc1ccc(C[C@@H]2OC3(C=CC(=O)C=C3)O[C@H]2Cc2ccc(OC)cc2)cc1	inactive
COc1ccc(-n2ncc3c(=O)n(CC(=O)NC(C)C)cnc32)cc1	inactive
COc1ccc(NC(=O)c2nn(C)c3c2CS(=O)(=O)c2ccccc2-3)cc1	inactive
Cn1c(SCC(=O)NCCc2ccccc2)ncc(C(=O)Nc2ccc(F)cc2)c1=O	inactive
COc1cc(C(C)=O)ccc1OCc1cn(CC(=O)c2ccc(O)cc2)nn1	inactive
COC(=O)[C@H](CC(C)C)N(Cc1ccccc1)S(=O)(=O)N(Cc1ccc(OC)cc1)[C@@H](CC(C)C)C(=O)OC	inactive
CCCc1nc2c(=O)n(C)c(=O)[nH]c2n1CCC	inactive
O=C(C1=C[C@H](c2ccccc2)C[C@H](OCCCCO)O1)N1CCN(Cc2ccc3c(c2)OCO3)CC1	inactive
CCCCOc1ccc(S(=O)(=O)N2CCCCC2)cc1	inactive
